From PubChem BioAssay AID2717 (Broad Institute, 2010)
Where “and” joins values, the source holds several entries; their conditions need not be identical. Equal values may be shown once. In all, about 300,000 compounds went through this assay and about 3,200 (1.1%) were called active. No stated cut-off is given here; in the data, active means inhibition above about 75%; inconclusive means no clear call, values can overlap the other calls; inactive means below that; tested in HMLE shEcad cells. The entries come from a sample that favours actives as a whole.

experiment: growth suppression of cancer stem-like cells – cell-based, luminescence, primary screen (AID 2717); details: cancer stem cell-like cells viability, at 7.5 µM, hits give high values

Compound | inhibition
COC(=O)c1ccccc1Sc1c(/C=N/OCc2ccc(Cl)cc2)c(C(F)(F)F)nn1C | 17.8% (inactive)
O=C(c1ccccc1)N1N=C(c2ccccc2O)CC1c1ccc(Br)cc1 (configuration not stated) | 8.94% (inactive)
COc1cccc(-c2cc3nc4c(c(N5CCC6(CC5)OCCO6)n3n2)CCCC4)c1 | 90.5% (active)
CC1CC(=NNC(=O)C2COc3ccccc3O2)CC(C)(C)C1 (configuration not stated) | -9.31% (inactive)
CC(C)(c1ccccc1)c1ccc(OCCN2CCCC2)cc1 | 91.2% (active)
Cc1cc(N=Nc2ccc3ccccc3c2)ccc1O | 112% (active)
C=C(C)COc1ccc(-c2n[nH]c(C)c2-c2ccccc2OC)c(O)c1 | 102% (active)
COc1ccc(/C=C/C(=O)Nc2ccc(C34CC5CC(CC(O)(C5)C3)C4)cc2)cc1OC | 91% (active)
O=C1CCC/C=C/C[C@@H](CC(=O)N(CCO)Cc2ccccc2)C(=O)NC[C@H](c2ccccc2)O1 | -5.63% (inactive)
COc1ccccc1N1CCN(C(=O)CSc2nnc(-c3ccoc3C)o2)CC1 | -0.373% (inactive)
CCOCc1c(C(=O)N2CCN(Cc3ccc(Br)s3)CC2)oc2ccccc12 | -4.05% (inactive)
CC(NC(=O)COC(=O)c1ccc2ccccc2n1)c1ccccc1 (configuration not stated) | 2.66% (inactive)
CN1C(=O)/C(=C/c2ccc(C(=O)NC3CCCC3)cc2)Oc2ccccc21 | 2.95% (inactive)
Cc1cccc(C)c1Nc1nnc(SCC(=O)NCCCN2CCCC2=O)s1 | -7.62% (inactive)
CCOC(=O)[C@@H]1[C@H]2COc3ccc(Br)cc3[C@H]2N2C(=O)N(c3ccc(C)cc3)C(=O)[C@@]12C | -5.83% (inactive)
CCc1ccc(-c2nn(-c3ccccc3C)cc2C(=O)N2CCN(C3CCS(=O)(=O)C3)CC2)cc1 (configuration not stated) | -16.1% (inactive)
Cc1ccc(C)c(S(=O)(=O)N2CCN(C(=O)Nc3ccccc3)CC2)c1 | -18.4% (inactive)
Cc1ccc(NC(=O)C(C)Sc2nnc(C3CC3)n2C2CC2)cc1S(=O)(=O)N1CCOCC1 (configuration not stated) | -10.2% (inactive)
CCN(CC)CCCNC(=O)c1cc2c(=O)[nH]c3ccc(C)cc3c2s1 | -3.35% (inactive)
COc1cc(NS(=O)(=O)c2ccc(N=Cc3c(C)[nH]n(-c4ccccc4)c3=O)cc2)nc(OC)n1 | -7.07% (inactive)
O=C1c2ccccc2C(=O)N1CCC#Cc1ccc2cc(C3(O)CCCCC3)oc(=O)c2c1 | 4.37% (inactive)
Cc1cccc(NC(=O)c2ccc(COc3ccccc3[N+](=O)[O-])o2)n1 | 54.5% (inactive)

Compound | inhibition
COc1ccc(Cc2nc(-c3ccccn3)no2)cc1OC | -15.9% (inactive)
CCC1(CC)Cc2ccccc2-c2nc3ccccc3c(=O)n21 | 1.88% (inactive)
COc1ccc(C(=O)N2CCN(c3ccc(C(C)=O)cc3F)CC2)cc1S(=O)(=O)NC1CC1 | 1.55% (inactive)
Cc1c(Cl)c([N+](=O)[O-])nn1Cc1ccc(C(=O)N/N=C\c2cc(Cl)ccc2O)o1 | 106% (active)
Cc1cc(Cl)ccc1NNC(=O)c1snnc1C | 75.1% (active)
O=C(CCc1ccccc1)Nc1ncc([N+](=O)[O-])s1 | 23.5% (inactive)
Cc1ccc(C)c(NC(=O)COC(=O)c2nn(C)c(=O)c3ccccc23)c1 | -4.9% (inactive)
O=C(N/N=C/c1ccc(O)c2ccccc12)c1cccnc1 | 8.51% (inactive)
CC1CCCCC1NC(=O)Cn1c(=O)cnc2ccccc21 (configuration not stated) | 0.34% (inactive)
O=C(CC1SCCNC1=O)Nc1ccc(Cl)c(Cl)c1 (configuration not stated) | -15.9% (inactive)
Cc1ccc(S(=O)(=O)Nc2nc(CN3CCOCC3)nc3sc(C)c(C)c23)cc1 | -7.69% (inactive)
O=C(Cc1nc2ccccc2[nH]c1=O)c1ccc(Cl)cc1 | -22.9% (inactive)
Cc1ccsc1C(=O)OCC(=O)NCCc1ccccc1 | 12.1% (inactive)
CCOC(=O)[C@H]1[C@H]2COc3ccc(Cl)cc3[C@@H]2N2C(=O)c3cc(C)ccc3NC(=O)[C@@]12C | -10.6% (inactive)
O=C(CC1SC(N2CCOCC2)=NC1=O)Nc1ccccc1F (configuration not stated) | -28.9% (inactive)
O=C1CC2(CCCC2)C(=O)N1CN1CCN(S(=O)(=O)c2ccc(F)cc2F)CC1 | -4.63% (inactive)
CC(=O)C12CC(C)=C(C)CC1CC1C3CCC4=CC(=O)CCC4(C)C3CCC12C (configuration not stated) | 76.7% (active)
O=C(OCC(=O)N1CCc2ccccc21)c1ccc([N+](=O)[O-])cc1 | 8.88% (inactive)
COc1ccc(OC)c(NC(=O)COC(=O)Cc2ccsc2)c1 | -8.27% (inactive)
CN(CC(=O)Nc1ccc(C(N)=O)cc1)S(=O)(=O)c1ccc2c(c1)OCCO2 | -1.86% (inactive)
Cc1ccc(N2C(=O)N3[C@@H]4c5ccccc5OC[C@@H]4[C@@H](c4ccccc4)[C@@]3(C)C2=O)cc1 | -10% (inactive)
COC(=O)N/N=C/c1cn(CCCOc2ccc(C)cc2)c2ccccc12 | 25.8% (inactive)

Compound | inhibition
CC(C)COc1ccc(C(=O)NNC(=O)CCC(=O)c2cccs2)cc1 | -16.7% (inactive)
COC(=O)Cc1[nH]n(-c2nc3ccccc3s2)c(=O)c1C(C)=Nc1ccc(OC)cc1 | 32.2% (inactive)
O=C(Nc1cn(-c2ccccc2)nc1-c1ccccc1)c1ccccc1 | -3.4% (inactive)
Nc1nonc1-n1nnc(C(=O)N/N=C/c2ccccc2O)c1CN1CCCC1 | 62% (inactive)
CC1(C)C2CC[C@]3(C)C(CC=C4[C@@H]5C[C@@](C)(CO)CC[C@]5(C(=O)O)CC[C@]43C)[C@@]2(C)CC[C@@H]1O (some centres not stated) | -8.25% (inactive)
Cc1ccc(SCc2c(C(=O)N/N=C/c3cccnc3)nnn2-c2nonc2N)cc1 | 1.7% (inactive)
Cn1c(CC(=O)NNC(=O)c2ccccc2F)nc2ccccc21 | -2.01% (inactive)
O=C1C=C(c2cc(C(F)(F)F)cc(C(F)(F)F)c2)C[C@@H](c2ccc3c(c2)OCO3)C1 | 34.8% (inactive)
CCOC(=O)[C@H]1[C@H]2COc3ccccc3[C@@H]2N2C(=O)CN(Cc3ccccc3)C(=O)[C@@]12C | -9.72% (inactive)
CC(C)(c1ccccc1)c1ccc(OCCN)cc1 | 37% (inactive)
Cc1ccccc1-c1cc(C(=O)NCc2cccs2)n(CC2CC(c3cccnc3)=NO2)n1 (configuration not stated) | 10.1% (inactive)
COc1ccc(NC(=O)CNc2cc(S(=O)(=O)N3CCOCC3)ccc2N2CCOCC2)c(OC)c1 | 6.36% (inactive)
O=C(COC(=O)c1n[nH]c2ccccc12)Nc1ccccc1Br | -14% (inactive)
COc1cc(S(=O)(=O)N2CCN(C(=O)C3CC3)CC2)ccc1NC(C)=O | 1.76% (inactive)
Cc1cccc(NC(=O)CN2CCN(C(=O)C3CCN(C(=O)/C=C/c4ccccc4)CC3)CC2)c1C | -8.71% (inactive)
COc1cccc(/C(C)=N/Nc2ncc(Cl)cc2Cl)c1 | 24.2% (inactive)
COc1cc(OC)cc(-c2sc3ccc(OC)cc3c2-c2ccc3cc[nH]c3c2)c1 | 137% (active)
CC1CCCCC1NCC(=O)Nc1ccccc1C(=O)Nc1ccccc1 (configuration not stated) | -14.1% (inactive)
O=C(Nc1ccn(Cc2ccccc2F)n1)c1ccc(COc2ccc(Cl)cc2Cl)o1 | 80.3% (active)
C[C@H](CO)N1C[C@H](C)[C@@H](CN(C)S(=O)(=O)c2ccc(F)cc2)Oc2c(NC(=O)Nc3ccccc3)cccc2C1=O | -11.6% (inactive)
O=C(CC(O)(C(F)(F)F)C(F)(F)F)Nc1ccc(Cl)c(Cl)c1 | 98.6% (active)
COc1cc2cc(C(=O)N/N=C/c3cccc(OC)c3OC)[nH]c2cc1OC | 8.69% (inactive)

Compound | inhibition
COc1ccc(/C=C/c2nnc(NC(=O)C(C)C)s2)cc1 | -1.02% (inactive)
O=C(CN1C(=O)NC2(CCOc3ccccc32)C1=O)Nc1cccc([N+](=O)[O-])c1 (configuration not stated) | 0.94% (inactive)
Cc1noc(C)c1NC(=O)Nc1ccc2c(c1)C(=O)N([C@H](C)CO)C[C@H](C)[C@@H](CN(C)S(=O)(=O)c1cn(C)cn1)O2 | -15.6% (inactive)
Cc1cc(C)cc(OCC(=O)Nc2ccc(N3CCOCC3)cc2N2CCOCC2)c1 | 6.1% (inactive)
COc1ccc2c(c1)[C@H]1[C@H](CO2)[C@H](c2ccccc2)[C@]2(C)C(=O)Nc3cc(F)c(F)cc3C(=O)N12 | 21.6% (inactive)
CCc1ccc(NC(=O)COC(=O)c2cccs2)cc1 | -11.1% (inactive)
CCOC(=O)CSC1=C(C#N)C(c2sccc2C)CC(=O)N1 (configuration not stated) | 78.4% (active)
O=C1/C(=C\c2cccnc2)CN(Cc2ccccc2)C/C1=C\c1cccnc1 | 90.1% (active)
CC(C)Cn1c(SCC(=O)Nc2ccc(Cl)cc2F)nc(O)cc1=O | -7.16% (inactive)
NC(=O)CC(NC(=O)Cc1cccc2ccccc12)c1ccc(NCc2cc(F)ccc2F)c([N+](=O)[O-])c1 (configuration not stated) | 4.74% (inactive)
N#CCSc1nc2ccc(N3CCOCC3)cc2c(=O)n1CCc1ccccc1 | 77.9% (active)
COc1cc(/C=C2\Oc3ccc(C#Cc4ccc(O)cc4)cc3C2=O)cc(OC)c1 | 115% (active)
COCCN(C(=O)c1ccco1)c1nnc(-c2ccc(OC)cc2)s1 | -23% (inactive)
CCCNC(=O)c1c(N)n(-c2ccc(S(N)(=O)=O)cc2)c2nc3ccccc3nc12 | 0.593% (inactive)
Cc1cc(NC(=O)CN2C(=O)NC(CC(C)C)C2=O)no1 (configuration not stated) | -1.14% (inactive)
CCN1CCN(C(c2cccnc2)c2cc(Cl)c3cccnc3c2O)CC1 (configuration not stated) | 77.7% (active)
C=CC[C@@H](CC(=O)N[C@@H](CO)Cc1ccccc1)C(=O)NCCOC(=O)[C@@H](CC=C)CC(=O)OC(C)(C)C | -6.46% (inactive)
O=C(CCNC(=O)c1ccc(Br)cc1)NCC(c1ccco1)N1CCCCC1 (configuration not stated) | -10.9% (inactive)
CC(=O)C1C(c2ccc(Cl)cc2)NC(=O)NC1(O)C(F)(F)F (configuration not stated) | -6.38% (inactive)
C[C@]12C=CC(=O)C=C1CC[C@@H]1[C@@H]2C(=O)C[C@@]2(C)[C@H]1CC[C@]2(O)C(=O)CO | -3.96% (inactive) and -10.9% (inactive)
O=C(COC(=O)c1cc(S(=O)(=O)N2CCOCC2)ccc1F)NC1CC1 | -6.89% (inactive)
